Targets with a hit are over-represented here; the source holds about 8,800 in all. About 0.5% of all pairs of compound and target were hits. Values without a mark were called inactive.

Sequence of UniProt O00506 (O00506 whole entry, looked up): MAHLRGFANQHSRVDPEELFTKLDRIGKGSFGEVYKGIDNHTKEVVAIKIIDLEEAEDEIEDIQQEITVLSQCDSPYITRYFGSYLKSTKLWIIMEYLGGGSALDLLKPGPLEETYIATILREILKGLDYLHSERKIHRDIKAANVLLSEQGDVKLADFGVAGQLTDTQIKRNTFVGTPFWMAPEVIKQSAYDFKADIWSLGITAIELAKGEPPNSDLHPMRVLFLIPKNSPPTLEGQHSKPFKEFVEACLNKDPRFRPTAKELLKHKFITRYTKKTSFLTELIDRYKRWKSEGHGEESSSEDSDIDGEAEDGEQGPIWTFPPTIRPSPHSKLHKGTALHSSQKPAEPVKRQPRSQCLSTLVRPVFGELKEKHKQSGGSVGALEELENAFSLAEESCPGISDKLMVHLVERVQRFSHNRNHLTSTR
Sequence of UniProt P62316 (P62316 whole entry, looked up): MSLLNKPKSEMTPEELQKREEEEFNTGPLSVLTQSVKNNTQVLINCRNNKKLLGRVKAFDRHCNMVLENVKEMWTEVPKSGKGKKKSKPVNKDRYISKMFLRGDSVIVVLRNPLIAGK
Sequence of UniProt Q92540 (Q92540 whole entry, looked up): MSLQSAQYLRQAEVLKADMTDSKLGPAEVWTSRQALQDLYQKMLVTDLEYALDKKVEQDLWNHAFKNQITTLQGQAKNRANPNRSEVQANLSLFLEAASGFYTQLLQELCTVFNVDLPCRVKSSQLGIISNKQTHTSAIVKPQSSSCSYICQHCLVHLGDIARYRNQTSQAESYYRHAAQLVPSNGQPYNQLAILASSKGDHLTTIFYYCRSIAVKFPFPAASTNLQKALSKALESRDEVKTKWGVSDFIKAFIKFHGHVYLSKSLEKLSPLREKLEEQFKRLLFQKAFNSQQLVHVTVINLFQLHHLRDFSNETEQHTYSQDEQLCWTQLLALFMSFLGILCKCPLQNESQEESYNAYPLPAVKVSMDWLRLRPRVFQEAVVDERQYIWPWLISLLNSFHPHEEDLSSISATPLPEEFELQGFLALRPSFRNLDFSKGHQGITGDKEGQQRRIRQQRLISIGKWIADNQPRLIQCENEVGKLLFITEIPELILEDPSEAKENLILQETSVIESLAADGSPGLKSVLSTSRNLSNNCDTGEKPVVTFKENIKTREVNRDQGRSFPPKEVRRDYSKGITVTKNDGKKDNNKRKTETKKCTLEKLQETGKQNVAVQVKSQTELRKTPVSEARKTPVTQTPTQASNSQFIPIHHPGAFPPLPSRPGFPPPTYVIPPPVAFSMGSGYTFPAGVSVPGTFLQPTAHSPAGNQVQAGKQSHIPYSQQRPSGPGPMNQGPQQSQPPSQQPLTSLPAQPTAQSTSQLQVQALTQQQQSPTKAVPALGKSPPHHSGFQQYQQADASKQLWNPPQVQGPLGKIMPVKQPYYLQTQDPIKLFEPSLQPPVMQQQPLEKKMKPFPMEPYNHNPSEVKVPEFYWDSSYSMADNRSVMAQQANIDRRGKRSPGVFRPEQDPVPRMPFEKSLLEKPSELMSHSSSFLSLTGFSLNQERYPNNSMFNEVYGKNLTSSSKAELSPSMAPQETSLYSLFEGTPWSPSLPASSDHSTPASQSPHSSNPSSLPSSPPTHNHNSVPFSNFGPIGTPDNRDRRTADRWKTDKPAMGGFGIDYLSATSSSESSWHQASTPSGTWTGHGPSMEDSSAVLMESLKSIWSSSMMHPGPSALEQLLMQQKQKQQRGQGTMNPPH
Sequence of UniProt Q99963 (Q99963 whole entry, looked up): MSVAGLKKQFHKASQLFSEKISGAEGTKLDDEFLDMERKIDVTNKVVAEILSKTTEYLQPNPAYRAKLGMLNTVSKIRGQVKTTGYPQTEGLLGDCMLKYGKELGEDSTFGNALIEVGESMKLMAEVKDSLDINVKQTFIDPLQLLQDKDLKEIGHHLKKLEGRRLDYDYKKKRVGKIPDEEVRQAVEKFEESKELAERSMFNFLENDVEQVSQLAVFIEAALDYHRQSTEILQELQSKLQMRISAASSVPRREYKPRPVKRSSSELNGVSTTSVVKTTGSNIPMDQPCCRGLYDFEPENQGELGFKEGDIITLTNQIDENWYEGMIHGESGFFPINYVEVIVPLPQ
Sequence of UniProt Q9H7B4 (Q9H7B4 whole entry, looked up): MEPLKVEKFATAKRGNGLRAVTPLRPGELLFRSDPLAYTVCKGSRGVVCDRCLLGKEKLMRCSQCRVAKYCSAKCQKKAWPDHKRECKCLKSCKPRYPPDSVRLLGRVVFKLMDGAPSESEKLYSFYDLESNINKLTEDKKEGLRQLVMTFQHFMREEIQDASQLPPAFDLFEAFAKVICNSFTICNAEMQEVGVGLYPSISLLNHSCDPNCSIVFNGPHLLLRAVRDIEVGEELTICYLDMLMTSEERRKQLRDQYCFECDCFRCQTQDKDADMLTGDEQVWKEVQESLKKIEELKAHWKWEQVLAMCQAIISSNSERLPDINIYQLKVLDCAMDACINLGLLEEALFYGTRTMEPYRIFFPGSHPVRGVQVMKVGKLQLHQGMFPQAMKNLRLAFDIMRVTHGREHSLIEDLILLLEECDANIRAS
Sequence of UniProt P62306 (P62306 whole entry, looked up): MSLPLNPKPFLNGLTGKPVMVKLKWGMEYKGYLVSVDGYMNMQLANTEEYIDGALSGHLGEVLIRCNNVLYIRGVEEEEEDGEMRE
Sequence of UniProt P53985 (P53985 whole entry, looked up): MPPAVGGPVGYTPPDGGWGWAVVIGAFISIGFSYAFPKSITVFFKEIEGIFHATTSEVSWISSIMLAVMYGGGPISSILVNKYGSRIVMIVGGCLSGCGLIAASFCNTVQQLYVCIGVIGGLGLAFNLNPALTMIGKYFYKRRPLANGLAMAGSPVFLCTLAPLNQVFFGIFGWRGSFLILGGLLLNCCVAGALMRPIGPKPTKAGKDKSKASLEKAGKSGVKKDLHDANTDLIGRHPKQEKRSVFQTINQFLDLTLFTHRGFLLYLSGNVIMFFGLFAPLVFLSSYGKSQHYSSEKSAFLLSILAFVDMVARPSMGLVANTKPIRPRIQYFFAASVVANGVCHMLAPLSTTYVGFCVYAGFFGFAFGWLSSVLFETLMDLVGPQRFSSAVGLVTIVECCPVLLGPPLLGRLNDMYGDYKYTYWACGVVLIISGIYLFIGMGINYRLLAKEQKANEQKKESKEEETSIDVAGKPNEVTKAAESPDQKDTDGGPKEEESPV
Sequence of UniProt Q13573 (Q13573 whole entry, looked up): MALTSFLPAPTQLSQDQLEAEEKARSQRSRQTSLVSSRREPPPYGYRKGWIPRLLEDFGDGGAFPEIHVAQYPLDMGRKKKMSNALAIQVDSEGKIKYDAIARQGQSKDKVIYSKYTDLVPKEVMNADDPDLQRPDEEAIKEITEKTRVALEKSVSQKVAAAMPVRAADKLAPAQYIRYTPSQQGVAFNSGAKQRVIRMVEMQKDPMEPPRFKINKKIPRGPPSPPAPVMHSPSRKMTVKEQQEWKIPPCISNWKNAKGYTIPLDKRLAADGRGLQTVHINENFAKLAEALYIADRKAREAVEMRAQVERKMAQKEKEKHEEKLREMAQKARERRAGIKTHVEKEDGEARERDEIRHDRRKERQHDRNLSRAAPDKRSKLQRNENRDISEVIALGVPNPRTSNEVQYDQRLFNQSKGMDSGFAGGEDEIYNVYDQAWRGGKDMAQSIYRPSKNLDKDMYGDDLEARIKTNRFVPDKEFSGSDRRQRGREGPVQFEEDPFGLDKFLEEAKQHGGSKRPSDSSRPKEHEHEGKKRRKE
Sequence of UniProt P29353 (P29353 whole entry, looked up): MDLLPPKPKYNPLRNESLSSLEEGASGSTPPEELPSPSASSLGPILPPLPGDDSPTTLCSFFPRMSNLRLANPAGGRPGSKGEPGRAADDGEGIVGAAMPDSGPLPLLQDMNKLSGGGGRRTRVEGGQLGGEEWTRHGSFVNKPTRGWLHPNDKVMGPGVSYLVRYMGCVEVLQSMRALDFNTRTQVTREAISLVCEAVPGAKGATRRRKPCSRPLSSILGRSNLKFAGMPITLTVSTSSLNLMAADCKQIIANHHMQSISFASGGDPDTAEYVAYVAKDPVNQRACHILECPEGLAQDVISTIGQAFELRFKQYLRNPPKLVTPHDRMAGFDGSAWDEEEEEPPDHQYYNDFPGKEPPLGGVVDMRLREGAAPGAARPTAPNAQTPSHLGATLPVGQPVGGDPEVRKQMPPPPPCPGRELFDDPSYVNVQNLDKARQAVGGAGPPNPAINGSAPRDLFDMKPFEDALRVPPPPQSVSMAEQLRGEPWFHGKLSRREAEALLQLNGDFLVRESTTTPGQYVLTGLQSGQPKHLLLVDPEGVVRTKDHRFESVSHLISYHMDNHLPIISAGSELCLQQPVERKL
Sequence of UniProt P08047 (P08047 whole entry, looked up): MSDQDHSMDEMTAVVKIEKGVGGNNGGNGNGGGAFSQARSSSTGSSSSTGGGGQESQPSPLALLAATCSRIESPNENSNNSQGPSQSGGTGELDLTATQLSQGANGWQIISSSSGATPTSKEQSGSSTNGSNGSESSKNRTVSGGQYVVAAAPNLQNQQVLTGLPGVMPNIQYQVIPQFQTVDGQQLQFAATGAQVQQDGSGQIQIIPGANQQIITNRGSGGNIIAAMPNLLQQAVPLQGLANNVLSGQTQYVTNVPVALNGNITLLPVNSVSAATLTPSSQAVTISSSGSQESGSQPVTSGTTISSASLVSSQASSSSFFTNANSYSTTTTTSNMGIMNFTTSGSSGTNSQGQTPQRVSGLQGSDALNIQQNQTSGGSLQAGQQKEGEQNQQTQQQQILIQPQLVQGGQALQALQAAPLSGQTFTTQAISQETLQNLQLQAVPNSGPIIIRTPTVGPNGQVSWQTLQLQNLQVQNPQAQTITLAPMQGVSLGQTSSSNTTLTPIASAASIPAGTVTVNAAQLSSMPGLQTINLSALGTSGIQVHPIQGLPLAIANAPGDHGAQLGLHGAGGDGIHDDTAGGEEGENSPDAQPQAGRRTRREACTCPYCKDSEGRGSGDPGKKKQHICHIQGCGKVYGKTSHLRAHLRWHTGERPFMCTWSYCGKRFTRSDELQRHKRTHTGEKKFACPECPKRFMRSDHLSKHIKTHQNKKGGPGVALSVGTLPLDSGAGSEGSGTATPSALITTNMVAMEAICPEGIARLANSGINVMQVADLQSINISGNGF

Compound in one assay: C1=CC=C(C=C1)C2=NC(=C(N2)C3=CC=NC=C3)C4=CC(=C(C=C4)Cl)O
Nature of the assay: log2 fold change, soluble protein after heating vs DMSO (PISA); higher = thermal stabilisation; K562 lysate, 10 uM; active = over 0.2 and 3.5 SD of the protein, either way, in both replicates (recomputed). The method in brief:
(§1)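 A 30 min treatment with 10 μM compound was applied to crude K562 extract at 1 mg/mL protein in PBS pH 7.4 with 1 mM MgCl2. Heating for 3 min spanned 48°C-58°C, after which aliquots were pooled, adjusted to 0.5% NP-40 at 4°C and spun at 21,000xg for 90 min. TMTpro 16plex LC-MS/MS of the supernatant, with channel sums equalised, gave values recorded as log-two fold change in thermal stability against solvent controls, from duplicates.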
For SNRPD2 (UniProt P62316), the log2 fold change was -0.001. On to SH3GL3 isoform 3 (UniProt Q99963), for which the log2 fold change was -0.108. Consider SMYD3 (UniProt Q9H7B4), for which the log2 fold change was -0.021.

With SNCA (UniProt P37840), the log2 fold change was -0.02. For the target STK25 (UniProt O00506), the log2 fold change is 0.031. Take SLC16A1 (UniProt P53985): the log2 fold change was 0.034. Take SNRPF (UniProt P62306): the log2 fold change is 0.028. On to SMG7 (UniProt Q92540), for which the log2 fold change was -0.047.

Compound in the next assay: C1=CC=C2C(=C1)C3=NNC4=CC=CC(=C43)C2=O
Described as above. Summed up: as §1
STK11IP (UniProt Q8N1F8): the log2 fold change was 0.025. With SPR (UniProt P35270), the log2 fold change is 0.013. The same measure, in the same setting: the figure for SFN (UniProt P31947) is 0.025; for SPPL2A (UniProt Q8TCT8) it is -0.141; for SPC25 (UniProt Q9HBM1) it is -0.006. With SNW1 (UniProt Q13573), the log2 fold change was -0.004. On to SMC2 (UniProt O95347), for which the log2 fold change was -0.036. The same measure, in the same setting: the value for TARBP1 (UniProt Q13395) was -0.048; that for SMC1B isoform 3 (UniProt Q8NDV3) was -0.032. Consider SRM (UniProt P19623), for which the log2 fold change is -0.003. Turning to SRRT (UniProt Q9BXP5), the log2 fold change was -0.03.

For the target SRPK1 (UniProt Q96SB4), the log2 fold change was 0.017.

With SNRNP40 (UniProt Q96DI7), the log2 fold change is 0.011. For the target SHC1 isoform 6 (UniProt P29353), the log2 fold change was -0.043. On to SSBP3 (UniProt Q9BWW4), for which the log2 fold change is 0.018. For the target SMIM8 (UniProt Q96KF7), the log2 fold change is 0.028. Consider SNAP23 (UniProt O00161), for which the log2 fold change is 0.022. For the target SPHK1 isoform 2 (UniProt Q9NYA1), the log2 fold change was -0.066. On to STK26 (UniProt Q9P289), for which the log2 fold change was 0.06. Regarding STK39 (UniProt Q9UEW8), the log2 fold change is -0.133. For SMN1 (UniProt Q16637), the log2 fold change was -0.068. With SMG5 (UniProt Q9UPR3), the log2 fold change is -0.035.

For the target SP1 (UniProt P08047), the log2 fold change was 0.04. The same measure, in the same setting: the figure for SSU72 (UniProt Q9NP77) is 0.005; for SNRPD2 (UniProt P62316) it is -0.035. Regarding SH3GL3 isoform 3 (UniProt Q99963), the log2 fold change was -0.133. On to SMYD3 (UniProt Q9H7B4), for which the log2 fold change is -0.036. As for SNCA (UniProt P37840), the log2 fold change was 0.044. Take STK25 (UniProt O00506): the log2 fold change was 0.317 (active).

As to SLC16A1 (UniProt P53985), the log2 fold change is 0.034. The same measure, in the same setting: the value for SNRPF (UniProt P62306) was -0.034; that for SMG7 (UniProt Q92540) was -0.032.

The values are drawn from the supplement of paper PMC10849652.
